Laboratory results as given in ChEMBL document CHEMBL3988442, “University of Dundee, Small-Polar-MMV Screening Library” (2021).
Among all 85,000 compounds or so, about 440 (0.52%) showed an effect of 50% or more. This is one part of a sample in which strong results are shown more often than they occur.

Assay: In vitro enzyme assay to detect hydrolysis of chlorophenol red-beta-D-[…] directly proportional to the number of Toxoplasma stably expressing beta-galactosidase
Format: functional, organism-based, Toxoplasma gondii
Design: scale not given: in the data most compounds retested in dose-response had high values

Row | SMILES | Percent Effect (50 µM) [%] | Percent Effect (10 µM) [%]
1 | Cc1nc(CC(=O)N[C@H]2CC[C@H]2N)cs1 | 7.419 | 
2 | N#CC[C@@H](N)c1ccccc1 | -6.546 | 
3 | CN(C)c1nc(CN)cs1 | -3.708 | 
4 | O=C(N[C@@H]1CCOC[C@H]1O)c1ccncc1 | -0.1422 | 
5 | COCC1CN(C(=O)Cc2cccs2)Cc2nnn(C)c21 (stereo not given) |  | 4.219
6 | CC1c2ncc(COc3cccnc3)n2CCN1C(=O)C1=CCCC1.O=C(O)C(F)(F)F (stereo not given) |  | 10.52
7 | Cn1ncc(C(=O)N2CCN(S(C)(=O)=O)CC2)c1Cl |  | 77.51
8 | Cn1nnc(NC(=O)c2ccc(C#N)cc2F)n1 | -8.268 | 
9 | CC(CNC(=O)c1cccc(OC(F)F)c1)N(C)C (stereo not given) | -0.9989 | 
10 | CNC(=O)C1CCCN(C(=O)Cc2ccc(F)cc2)C1 (stereo not given) | -18.03 | 
11 | O=C(c1ccc2c(c1)OCO2)N1CCCC(n2cccn2)C1 (stereo not given) |  | 8.443
12 | CCn1nc(C)c2ncnc(NCCCn3ccnc3)c21 |  | 9.36
13 | COc1ccc(-c2cncc(N)c2)cc1CO | 96.02 | 
14 | CC(C)NC(=O)C(C)n1cncn1 (stereo not given) | 7.173 | 
15 | CCn1nc(C)cc1C(=O)N1CCNC(=O)C1(C)C | 1.148 | 
16 | CCCNS(=O)(=O)c1cc2c3c(c1)c(C)cc(=O)n3CCC2 |  | -12.19
17 | CCc1nccn1CCNC(=O)Cn1nc(C)cc1N | 0.7856 | 
18 | CCC(N)C(=O)N1CCN(c2ccncc2Cl)CC1 (stereo not given) | 0.3763 | 
19 | COc1ccc(OC)c(NC(=O)N2CC(C)(OC)C2)c1 | 3.541 | 
20 | NCc1ccncc1OCC(F)(F)F | 19.9 | 
21 | CC1CCC(N(C)C(=O)Cn2cccn2)CC1 (stereo not given) | -1.84 | 
22 | CCC1=NC(SCC(=O)c2ccc(C)cc2)c2cc(CC)sc2N1 (stereo not given) |  | 65.66
23 | COc1ccc(-c2cc(CNc3ncnc4c3CCNCC4)no2)cc1 |  | 5.898

Row | SMILES | Percent Effect (50 µM) [%] | Percent Effect (10 µM) [%]
24 | O=C(NCC(F)(F)F)C1CCN(CC(F)F)CC1 | -5.562 | 
25 | OCCN(CCO)Cc1ccc(Br)c2cccnc12 |  | 9.5
26 | COCc1nnc(-c2ccc3c(c2)OCO3)o1 | 23.78 | 
27 | CS(=O)(=O)CCN1CCC(C(N)=O)CC1 | 50.58 | 
28 | Cc1nnc2n1N=C(c1cccs1)CS2 | -17.29 | 
29 | O=C(O)C1CCCN1c1nc(-c2ccc(Cl)cc2)cc(C(F)(F)F)n1 (stereo not given) |  | 8.669
30 | c1ccc(Nc2nccs2)nc1 | -28.74 | 
31 | CN1Cc2cc(O)ccc2C1=O | 4.771 | 
32 | O=C(NCc1cccnc1)c1cn(CCc2ccccc2)nn1 |  | 7.216
33 | COCC(C)(O)C(F)(F)F (stereo not given) | 7.186 | 
34 | Cc1ccoc1C(=O)NC1CCN(Cc2cccc3ccccc23)CC1 |  | 53.31
35 | CC(CNC(=O)c1cncc(Br)c1)N1CCCC1 (stereo not given) | 12.86 | 
36 | CCCc1nc(N2CCC(C)CC2)c2c(n1)c(C)nn2CC |  | 25.59
37 | CC(Cc1ccco1)NS(=O)(=O)N1CCCCCC1 (stereo not given) |  | -1.07
38 | CCNC(=O)c1cc2ccc(OC)cc2[nH]1 | -0.6946 | 
39 | CN(C)C(=O)NCCNc1cccc(Br)c1 | -13.02 | 
40 | CC(=O)NC(C)C(=O)Nc1ccc2ccccc2c1 (stereo not given) | -30.81 | 
41 | NC(CC1CCCC1)c1ccc(Oc2ccccc2)cc1 (stereo not given) |  | 55.94
42 | Cc1cc(C(=O)N2CCN(c3nc4c(C(C)C)cccc4s3)CC2)on1 |  | 83.09
43 | CCOC(=O)CNC(=O)NCCc1ccc(OC)cc1 | -17.09 | 
44 | COC(=O)c1cn(CC(=O)Nc2cccc(F)c2)nn1 | -28.09 | 
45 | CCCS(=O)(=O)N1CCC(NC(=O)c2cc3ccccc3s2)CC1 |  | 4.884
46 | CC1(C)CNC(=O)c2nc(CCN3CCCC3)[nH]c2C1 | -0.3782 | 

Row | SMILES | Percent Effect (50 µM) [%] | Percent Effect (10 µM) [%]
47 | CCCC(N)C(=O)N(C)Cc1cccc(N(C)C)c1 (stereo not given) | 89.59 | 
48 | Cc1nnc(NCc2cccc(OCC3CCCO3)c2)c(C#N)c1C (stereo not given) |  | 91.1
49 | CCN(C1CC1)S(=O)(=O)c1ccc(OC)c(C(N)=O)c1 | -4.702 | 
50 | Cc1nn(C)c2c(N3CCN(C)CC3)nc(C3CC3)nc12 |  | 7.951
51 | Cc1cc(C(=O)N(C)Cc2ccncc2C)[nH]n1 | -2.921 | 
52 | CC(C)(C)OC(=O)NCc1cc(C(N)=O)co1 | -10.17 | 
53 | O=C1c2ccc(F)cc2C(=O)N1Cc1ccno1 | 5.807 | 
54 | O=C(CN1CCOCC1)N1CCCC(c2nnc[nH]2)C1 (stereo not given) | -8.944 | 
55 | CN(CCCC1CCCO1)C(=O)c1cccc(N)n1 (stereo not given) | 1.142 | 
56 | Cc1nnc(SCCNC(=O)CC2C=CS(=O)(=O)C2)s1 (stereo not given) | 45.65 | 
57 | CN(Cc1ccc(F)c(F)c1)C(=O)C1CCOCC1 | 0.4539 | 
58 | CN(C)Cc1nnc(-c2ccccc2)o1 | 4.493 | 
59 | Cc1cc(C)n(C2CN(CC(=O)N(C)Cc3ccc(C)o3)C2)n1 |  | 1.659
60 | CC(NC(=O)c1ccoc1)C(=O)Nc1nccs1 (stereo not given) | -8.907 | 
61 | CS(=O)(=O)NCc1ccc(CN2CCCC2=O)cc1 | 69.78 | 
62 | CC(CCN)CCO (stereo not given) | 29.53 | 
63 | CN1Cc2ccccc2CC1=O | -6.86 | 
64 | O=C(Nc1ccccn1)NC1CCN(c2ccccc2OC(F)F)C1 (stereo not given) |  | 20.62
65 | Cc1ccc(CN2Cc3nnn(C)c3C(COCc3ccccn3)C2)s1.O=C(O)C(F)(F)F.O=C(O)C(F)(F)F (stereo not given) |  | 13.37
66 | CCc1nc(C(=O)N2CCOCC2CC(=O)c2ccccc2)c[nH]1 (stereo not given) |  | 0.2818
67 | CNS(=O)(=O)c1ccc(C(=O)NCC(C)(C)N(C)C)o1 | -2.111 | 
68 | CCOc1ncccc1C(=O)NCC(C)N1CCCC1 (stereo not given) | 52.4 | 
69 | Nc1n[nH]c(SCc2ccc3c(c2)OCCO3)n1 | 48.58 | 

Row | SMILES | Percent Effect (50 µM) [%] | Percent Effect (10 µM) [%]
70 | Cc1cccc(C(=O)N2C[C@@H](OCc3ccncc3)[C@@H]3OCCC[C@@H]32)n1.O=C(O)C(F)(F)F.O=C(O)C(F)(F)F |  | -3.452
71 | Cc1nc(N2CCN(C(=O)c3ccccn3)CC2)c2c(n1)c(C)nn2C |  | 25.12
72 | CCc1nc(CN2CCCC2C(=O)N(C)C)cs1 (stereo not given) | 6.641 | 
73 | Cc1cc(C)cc(-n2ncc3c2CCCC3N)c1 (stereo not given) |  | 16.38
74 | CSCCCN1CCN(C(=O)c2ccc[nH]2)CC1 | -8.697 | 
75 | CCOCCCNc1nc2c(s1)c(C)nn2C |  | -0.8738
76 | CC(O)c1cccc(Nc2nc(NCCO)c3ccccc3n2)c1 (stereo not given) |  | 12.45
77 | CN(C)C(=O)C1CCN(Cc2ccccc2F)CC1 | -0.8921 | 
78 | Cc1ccccc1CNC(=O)N(C)Cc1nnc[nH]1 | -3.326 | 
79 | CCNCCCNCc1ccc2c(c1)n(C)c(=O)n2C | 0.7261 | 
80 | COc1ccc(CNCCn2cccn2)cc1OC | -8.387 | 
81 | CCOc1ccc(NC(=O)[C@H](C)N(C)C)cc1CO | 1.908 | 
82 | CCN(CCCN1CCCC1)C(=O)c1cc[nH]n1 | -7.801 | 
83 | CC1(C)CC(n2cccn2)C(C)(C)O1 (stereo not given) | 95.21 | 
84 | CC(=O)Nc1ncc(S(=O)(=O)Nc2cccc(F)c2)s1 |  | 67.14
85 | Cc1cc2c(cc1S(=O)(=O)N1CCCC(N)C1)OCO2 (stereo not given) | 6.23 | 
86 | CN(CC(N)=O)Cc1cccc(C#N)c1 | -4.421 | 
87 | N#Cc1cccc(CS(=O)(=O)NC(Cc2ccccc2)C(N)=O)c1 (stereo not given) |  | -7.673
88 | CC(C)n1ccc(CN2C(=O)CC(C)(C)C2=O)n1 | 66.84 | 
89 | CCOc1ccccc1Nc1nc2c(C)nn(C)c2c(=O)n1C |  | 17.23
90 | CCSc1ccc(C(=O)NCCc2nnc[nH]2)cn1 | 5.402 | 
91 | CN(Cc1cccc(C#N)c1)Cc1ccnc(N)c1 | 100.1 | 
92 | COc1ccc(C2CCCN2c2nnc(C)s2)c(OC)c1 (stereo not given) |  | 0.194

Row | SMILES | Percent Effect (50 µM) [%] | Percent Effect (10 µM) [%]
93 | O=C(NCCNc1ncccn1)C1CC(=O)N(Cc2ccccn2)C1 (stereo not given) |  | 66.32
94 | NC(=O)c1ccc(OCC(=O)c2ccccc2F)cc1 | -5.248 | 
95 | Cl.NC1CCc2nc(-c3cccnc3)nc(Nc3ccc(F)cc3)c2C1 (stereo not given) |  | 24.29
96 | Cc1c(S(=O)(=O)N2CCOCC2)cc2c(C)cc(=O)n3c2c1CCC3 |  | 70.37
97 | Cc1cccc(-n2nnnc2C(C)(C)N2CCCC2)c1 | -9.882 | 
98 | CCOCCC(=O)Nc1ccnn1-c1ccc(Cl)cc1 |  | -1.702
99 | Cn1ccnc1SCC(=O)Nc1cccnc1 | -23.51 | 
100 | Cc1cccc(NS(=O)(=O)c2cc(C(=O)O)oc2C)c1 |  | -16.73
101 | Cc1nnc(CNC(=O)Nc2ccc(F)cc2)o1 | -6.078 | 
102 | CC1c2ncc(COc3cccnc3)n2CCN1C(=O)Cc1ccco1.O=C(O)C(F)(F)F (stereo not given) |  | -0.5977
103 | COCCC(C)Nc1c[nH]nc1-c1ccccn1 (stereo not given) | 4.849 | 
104 | Cc1[nH]/c(=N\C(=O)c2csc(NCC(C)C)n2)sc1C |  | 92.95
105 | O=C(CN1CCN(CCO)CC1)Nc1ccc(Br)cn1 | 2.183 | 
106 | CCCc1nc(N2CCCC(C)C2)c2c(n1)c(C)nn2CC (stereo not given) |  | 19
107 | CC(Cc1ccco1)NS(=O)(=O)N1CCOCC1 (stereo not given) | 99.87 | 
108 | CN(C)[C@H]1CCCCN(C(=O)Cn2cc(Cl)cn2)C1 | 95.45 | 
109 | CCN1CCN(c2nnc(-c3ccccn3)s2)CC1 | 1.346 | 
110 | CCO[C@H]1CN(C)C[C@@H]1NC(=O)c1cnc(CC)nc1 | 7.652 | 
111 | CNC(=O)NC(=O)CCN1CCCC(C)C1 (stereo not given) | 60.28 | 
112 | CCCN1CCC(CNc2ncccc2F)C1 (stereo not given) | -12.03 | 
113 | CNCc1ccc(OCc2ccc3c(c2)OCCO3)cc1.Cl |  | 14.53
114 | CCN1CC(C(=O)Nc2ccc(Br)cn2)CC1=O (stereo not given) | -17.13 | 
115 | CC(=O)Nc1ncc(S(=O)(=O)Nc2ccccc2F)s1 |  | 61.48
